Measured values from PubChem BioAssay (Tox21).
Records with an inconclusive call do not appear. A call without a number means that no potency is given here. Some compounds were tested as several samples or in several runs, with calls that do not always agree. Calls of active or inactive are those of the source. Unless noted, the call rests on the fitted dose curve.

Tests used:
[1] = Nuclear factor erythroid 2-related factor 2/antioxidant responsive element (Nrf2/ARE) small molecule agonists: luciferase reporter gene qHTS assay in human keratinocytes (AID 1919969); further: nearly all actives have a fitted effect of over 35% in size; further: potency means the concentration at half of the fitted maximal effect
[2] = target: Gonadotropin-releasing hormone receptor (Homo sapiens) (UniProt P30968); test: Human gonadotropin-releasing hormone receptor (GnRHR) small molecule agonists, calcium flux assay in GnRHR-HEK293 cells (AID 1920063); further: nearly all actives have a fitted effect of over 35% in size; further: potency means the concentration at half of the fitted maximal effect
How it was run: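 Calcium-dye fluorescence, Ex/Em=480/540, recorded every 1 sec over 3 min after compound addition to GnRHR-HEK293 cells. Cells had been seeded 18 hours earlier and dye-loaded for 1 hour at 37 C. Fifteen concentrations, triplicates.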

[3] = target: KiSS-1 receptor (Homo sapiens) (UniProt Q969F8); test: Human kisspeptin (KISS1R) small molecule agonists, calcium flux assay in KISS1R-HEK293 cells (AID 1920064; active means well fitted activation curve with a large enough effect in the repeat runs; further: potency means the concentration at half of the fitted maximal effect)
How it was run: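 Calcium flux read-out: kinetic fluorescence at Ex/Em=480/540, 1 s intervals over 3 min, after pin-tool compound addition to dye-loaded KISS1R-HEK293 cells. Fifteen concentrations, triplicates.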

[4] = G protein-coupled receptor (GPCR) small molecule agonists, calcium flux assay: HEK293 wild type cell line counter screen (AID 1920065); further: potency means the concentration at half of the fitted maximal effect
How it was run: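 Agonist mode; 18 h seeding at 37 C, 1 h dye load at 37 C; compounds pinned from DMSO, ATP as positive control; kinetic fluorescence 480/540 nm, 3 min, 1 s reads; 15 concentrations, triplicate.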

[5] = p53 small molecule agonists, cell-based qHTS assay with rat liver microsomes (AID 1963578)
How it was run: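 Fluorescence from a beta-lactamase reporter under a p53 response element was measured after cells had been incubated 16 h at 37 C with test compound and rat liver microsomes plus NADPH (0.5 mg/mL final each).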

[6] = p53 small molecule agonists, cell-based qHTS assay with rat liver microsomes: qHTS cell viability counter screen (AID 1963580); further: nearly all actives have a fitted effect of over 45% in size
How it was run: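 Cytotoxicity counter screen: intracellular ATP read by CellTiter-Glo luminescence in the p53 reporter wells. HCT-116 p53RE-bla cells were treated for 16 h at 37 C alongside rat liver microsomes and NADPH, each 0.5 mg/mL final.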

[7] = p53 small molecule agonists, cell-based qHTS assay: qHTS cell viability counter screen (AID 1963581); further: nearly all actives have a fitted effect of over 45% in size
How it was run: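 Cytotoxicity read-out: ATP-based luminescence (CellTiter-Glo, 30 min RT) measured in the same wells as the p53 reporter assay, HCT-116 p53RE-bla cells, 16 h compound exposure at 37 C.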

[8] = p53 small molecule agonists, cell-based qHTS assay (AID 1963582; active means well fitted activation curve with a large enough effect in the signal ratio in the repeat runs, not every such curve was filed as active; the % refers to the signal ratio; further: potency means the concentration at half of the fitted maximal effect)
How it was run: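 Fluorescence intensity read-out of a beta-lactamase reporter under a p53 response element. Cells were exposed to DMSO-dissolved compounds for 16 h at 37 C, then developed with FRET substrate for 2 h at RT.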

[9] = cAMP Responsive Elements (CRE) small molecule agonists, cell-based qHTS assay (AID 1963590)
How it was run: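 Beta-lactamase reporter readout: LiveBLAzer B/G FRET substrate, 2 h at room temperature, added after 3 h compound treatment of CRE-bla HEK 293T cells at 37 C/5% CO2.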

[10] = cAMP Responsive Elements (CRE) small molecule antagonists, cell-based qHTS assay (AID 1963591; active means well fitted inhibition curve with a large enough effect in the signal ratio in the repeat runs, not every such curve was filed as active; the % refers to the signal ratio)
How it was run: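 HEK293T CRE-bla; 18 h preincubation; compound pin-transfer; NKH477 0.25 uM final, 3 h, 37 C; LiveBLAzer FRET substrate 2 h RT.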

[11] = target: Beta-2 adrenergic receptor (Homo sapiens) (UniProt P07550); test: Adrenergic beta2 receptor (ADRB2) small molecule agonists, cell-based qHTS assay (AID 1963593);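 further: CHO cells stably overexpressing human ADRB2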
How it was run: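 CHO cells stably over-expressing ADRB2 were plated overnight at 37C, then dosed with compounds plus a stimulation mix containing 100uM IBMX and 25uM Ro-20-1724 for 0.5hr at room temperature. cAMP was measured by HTRF competition, 1hr.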

[12] = target: D(2) dopamine receptor (Homo sapiens) (UniProt P14416); test: Dopamine D2 receptor (DRD2) small molecule agonists, cell-based qHTS assay (AID 1963594); further: nearly all actives have a fitted effect of over 35% in size
How it was run: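 cAMP accumulation in DRD2-HEK293 cells measured by HTRF after 1 h detection; compounds added 10 min before NKH477 (200nM […]) forskolin-analogue stimulation, 30 min at room temperature, with Ro20-1724 present at 0.1 mM final.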

[13] = target: D(2) dopamine receptor (Homo sapiens) (UniProt P14416); test: Dopamine D2 receptor (DRD2) small molecule antagonists, cell-based qHTS assay (AID 1963595; active means well fitted inhibition curve with a large enough effect in the signal ratio in the repeat runs, with a control signal flat; the % refers to the signal ratio)
How it was run: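 Cells were plated and grown for 24 h at 37 °C. Ro20-1724 (0.1 mM final) went in first, then compound for 10 min. NKH477 (200 nM) with quinpirole (12 nM) followed for 30 min at RT, then HTRF detection reagents for 1 h.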

[14] = p53 small molecule agonists, cell-based qHTS assay with human liver microsomes: qHTS cell viability counter screen (AID 1963579); further: nearly all actives have a fitted effect of over 45% in size
How it was run: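 Seed p53RE-bla cells at 4,000 per well; incubate 5 h at 37 C; add compound, human liver microsomes and NADPH; incubate 16 h at 37 C; add CellTiter-Glo; after 30 min at room temperature, read luminescence.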

[15] = target: Muscarinic acetylcholine receptor M1 (Homo sapiens) (UniProt P11229); test: Cholinergic receptor muscarinic 1 (CHRM1) small molecule antagonists, cell-based qHTS assay (AID 1963588); further: nearly all actives have a fitted effect of over 40% in size; further: potency means the concentration at half of the fitted maximal effect
How it was run: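 Compounds were tested at 15 concentrations in three independent runs. Dye-loaded CHRM1-CHO cells were exposed 5 min at room temperature before stimulation by acetylcholine added at 50nM. Intracellular calcium was read kinetically on FDSS for 3 min.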

[16] = target: Muscarinic acetylcholine receptor M1 (Homo sapiens) (UniProt P11229); test: Cholinergic receptor muscarinic 1 (CHRM1) small molecule agonists, cell-based qHTS assay (AID 1963589); further: nearly all actives have a fitted effect of over 35% in size; further: potency means the concentration at half of the fitted maximal effect
How it was run: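 Calcium flux read-out: kinetic fluorescence at 1 sec intervals after pin-tool compound addition to dye-loaded CHRM1-CHO cells (human M1). Agonist mode; 15 concentrations tested in triplicate independent runs.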

[17] = target: 5-hydroxytryptamine receptor 2A (Homo sapiens) (UniProt P28223); test: 5-hydroxytryptamine receptor 2A (HTR2A) small molecule antagonists, cell-based qHTS assay (AID 1963586); further: nearly all actives have a fitted effect of over 45% in size
How it was run: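 CHO cells stably expressing human HTR2A were plated for 18 h at 37 C, then loaded with calcium dye for 1 h. Compounds were preincubated 5 min at room temperature before DOI (4 nM solution) was added. Kinetic fluorescence was read for 3 min.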

[18] = target: 5-hydroxytryptamine receptor 2A (Homo sapiens) (UniProt P28223); test: 5-hydroxytryptamine receptor 2A (HTR2A) small molecule agonists, cell-based qHTS assay (AID 1963587); further: nearly all actives have a fitted effect of over 30% in size; further: potency means the concentration at half of the fitted maximal effect
How it was run: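 Kinetic calcium-flux fluorescence (2 min, 1 sec intervals) after compound addition in agonist mode. HTR2A-CHO cells were cultured 18 h, then dye-loaded 1 h at 37 C.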

[19] = target: Beta-2 adrenergic receptor (Homo sapiens) (UniProt P07550); test: Adrenergic beta2 receptor (ADRB2) small molecule antagonists, cell-based qHTS assay (AID 1963592); further: series mostly up to about 92 µM; nearly all actives have a fitted effect of over 50% in size
How it was run: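 Assay format: CHO-ADRB2 cells, 18-20hr seeding at 37C/5% CO2, then compound plus 1nM isoproterenol agonist mix for 0.5hr RT. Homogeneous time-resolved fluorescence cAMP detection after 1hr, expressed as 665/615 nm ratio.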

Sequence of KiSS-1 receptor (Homo sapiens) (Q969F8 whole entry, looked up): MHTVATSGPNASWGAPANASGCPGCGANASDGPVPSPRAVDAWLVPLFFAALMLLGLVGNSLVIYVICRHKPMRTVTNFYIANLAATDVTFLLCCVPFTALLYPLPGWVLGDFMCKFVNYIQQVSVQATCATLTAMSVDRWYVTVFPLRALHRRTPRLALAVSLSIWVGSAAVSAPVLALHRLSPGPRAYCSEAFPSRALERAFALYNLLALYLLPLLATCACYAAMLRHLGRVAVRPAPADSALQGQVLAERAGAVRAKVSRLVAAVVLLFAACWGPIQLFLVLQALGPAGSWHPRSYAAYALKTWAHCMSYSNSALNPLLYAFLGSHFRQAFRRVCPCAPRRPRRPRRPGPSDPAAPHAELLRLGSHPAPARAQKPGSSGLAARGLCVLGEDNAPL
Sequence of Muscarinic acetylcholine receptor M1 (Homo sapiens) (P11229 whole entry, looked up): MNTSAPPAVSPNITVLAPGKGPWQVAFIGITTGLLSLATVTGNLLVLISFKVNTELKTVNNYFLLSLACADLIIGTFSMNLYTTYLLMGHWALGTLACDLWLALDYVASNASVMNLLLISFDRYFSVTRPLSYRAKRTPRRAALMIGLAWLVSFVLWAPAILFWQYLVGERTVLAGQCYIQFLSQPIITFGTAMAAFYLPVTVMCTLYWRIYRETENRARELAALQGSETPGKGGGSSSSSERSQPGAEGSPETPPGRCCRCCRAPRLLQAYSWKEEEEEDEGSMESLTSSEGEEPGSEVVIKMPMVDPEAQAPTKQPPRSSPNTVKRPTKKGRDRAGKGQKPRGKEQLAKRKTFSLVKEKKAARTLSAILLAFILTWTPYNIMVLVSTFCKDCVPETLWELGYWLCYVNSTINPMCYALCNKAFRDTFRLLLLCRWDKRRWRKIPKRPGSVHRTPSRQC
Sequence of Gonadotropin-releasing hormone receptor (Homo sapiens) (P30968 whole entry, looked up): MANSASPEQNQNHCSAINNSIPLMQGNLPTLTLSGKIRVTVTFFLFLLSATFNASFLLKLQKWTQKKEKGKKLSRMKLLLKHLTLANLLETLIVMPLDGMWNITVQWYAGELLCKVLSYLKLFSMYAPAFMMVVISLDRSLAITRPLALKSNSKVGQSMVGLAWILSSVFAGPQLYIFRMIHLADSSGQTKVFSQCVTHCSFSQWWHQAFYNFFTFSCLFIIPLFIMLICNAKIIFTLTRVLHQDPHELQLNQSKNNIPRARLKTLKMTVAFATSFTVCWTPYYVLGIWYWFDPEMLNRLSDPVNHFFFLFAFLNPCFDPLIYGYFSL
Sequence of D(2) dopamine receptor (Homo sapiens) (P14416 whole entry, looked up): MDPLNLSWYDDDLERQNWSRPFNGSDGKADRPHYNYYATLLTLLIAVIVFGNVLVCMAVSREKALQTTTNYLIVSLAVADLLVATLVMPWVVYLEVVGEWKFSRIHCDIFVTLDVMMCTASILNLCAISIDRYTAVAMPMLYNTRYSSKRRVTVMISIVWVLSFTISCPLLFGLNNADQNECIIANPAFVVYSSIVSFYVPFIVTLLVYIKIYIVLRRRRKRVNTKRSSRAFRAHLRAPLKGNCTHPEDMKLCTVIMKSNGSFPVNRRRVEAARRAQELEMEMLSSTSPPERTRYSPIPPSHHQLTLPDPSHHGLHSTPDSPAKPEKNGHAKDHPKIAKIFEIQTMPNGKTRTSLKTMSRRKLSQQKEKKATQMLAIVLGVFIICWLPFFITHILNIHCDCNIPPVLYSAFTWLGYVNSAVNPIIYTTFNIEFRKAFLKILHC
Sequence of Beta-2 adrenergic receptor (Homo sapiens) (P07550 whole entry, looked up): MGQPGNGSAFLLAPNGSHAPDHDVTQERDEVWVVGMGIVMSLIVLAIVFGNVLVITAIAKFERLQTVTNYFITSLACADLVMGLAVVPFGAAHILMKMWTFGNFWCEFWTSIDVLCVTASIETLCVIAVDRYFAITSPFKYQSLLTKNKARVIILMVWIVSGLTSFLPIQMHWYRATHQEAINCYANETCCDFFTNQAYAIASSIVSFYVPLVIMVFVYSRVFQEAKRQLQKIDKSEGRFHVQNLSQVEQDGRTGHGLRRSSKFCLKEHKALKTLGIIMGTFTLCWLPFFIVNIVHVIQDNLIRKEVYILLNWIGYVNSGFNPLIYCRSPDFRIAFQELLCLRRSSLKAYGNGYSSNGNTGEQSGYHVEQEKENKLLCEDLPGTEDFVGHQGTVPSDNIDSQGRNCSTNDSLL
Sequence of 5-hydroxytryptamine receptor 2A (Homo sapiens) (P28223 whole entry, looked up): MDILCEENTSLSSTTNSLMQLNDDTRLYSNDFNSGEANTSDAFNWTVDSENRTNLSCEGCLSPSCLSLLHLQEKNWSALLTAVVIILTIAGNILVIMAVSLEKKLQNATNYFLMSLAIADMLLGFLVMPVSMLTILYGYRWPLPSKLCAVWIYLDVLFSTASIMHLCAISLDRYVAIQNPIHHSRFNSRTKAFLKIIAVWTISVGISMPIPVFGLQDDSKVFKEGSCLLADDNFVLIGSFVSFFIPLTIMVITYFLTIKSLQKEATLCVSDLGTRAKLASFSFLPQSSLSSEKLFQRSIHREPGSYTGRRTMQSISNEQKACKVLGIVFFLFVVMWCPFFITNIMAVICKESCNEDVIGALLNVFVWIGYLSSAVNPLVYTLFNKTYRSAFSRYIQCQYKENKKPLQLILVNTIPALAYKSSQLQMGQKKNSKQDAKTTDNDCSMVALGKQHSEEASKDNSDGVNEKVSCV

## CCC(C)n1ncn(-c2ccc(N3CCN(c4ccc(OC[C@H]5CO[C@](Cn6cncn6)(c6ccc(Cl)cc6Cl)O5)cc4)CC3)cc2)c1=O (stereo not given in full)
[1]
  Potency: inactive
[2]
  Potency: inactive
[3]
  Potency: inactive
[4]
  Potency: inactive
[5]
  Potency: inactive
[6]
  Potency: inactive
[7]
  Potency: inactive
[8]
  Potency: inactive
[9]
  Potency: inactive
[10]
  Potency: inactive
[11]
  Potency: inactive
[12]
  Potency: inactive
[13]
  Potency: inactive

## O=C1OC2(c3ccc(O)cc3Oc3cc(O)ccc32)c2ccc(N=C=S)cc21
[1]
  Potency: inactive
[2]
  Potency: 14.1 µM (active)
[3]
  Potency: 44.4 µM (active)
[4]
  Potency: 39.6 µM (active)
[14]
  Potency: inactive
[6]
  Potency: inactive
[8]
  Potency: inactive
[15]
  Potency: inactive
[16]
  Potency: 22.3 µM (active)
[10]
  Potency: inactive
[11]
  Potency: inactive

## CC(=O)Oc1ccc(C2(c3ccc(OC(C)=O)cc3)Oc3ccccc3NC2=O)cc1
[1]
  Potency: inactive
[2]
  Potency: inactive
[3]
  Potency: inactive
[4]
  Potency: inactive
[5]
  Potency: inactive
[8]
  Potency: 4.46 µM (active)
[17]
  Potency: inactive
[18]
  Potency: inactive
[16]
  Potency: inactive
[9]
  Potency: inactive
[19]
  Potency: inactive

## O=C1OC(=O)c2cc(-c3ccc4c(c3)C(=O)OC4=O)ccc21
[1]
  Potency: 48.6 µM (active)
[2]
  Potency: inactive
[3]
  Potency: inactive
[4]
  Potency: inactive
[5]
  Potency: inactive
[6]
  Potency: inactive
[7]
  Potency: inactive
[8]
  Potency: inactive
[17]
  Potency: inactive
[18]
  Potency: inactive
[16]
  Potency: inactive
[9]
  Potency: inactive
[10]
  Potency: inactive
[19]
  Potency: inactive
[11]
  Potency: inactive
[12]
  Potency: inactive
[13]
  Potency: inactive

## O=[N+]([O-])c1nccn1CO[C@@H](CO)[C@H](O)CO
[1]
  Potency: inactive
[2]
  Potency: inactive
[3]
  Potency: inactive
[4]
  Potency: inactive
[14]
  Potency: inactive
[6]
  Potency: inactive
[7]
  Potency: inactive
[18]
  Potency: inactive
[15]
  Potency: inactive
[16]
  Potency: inactive
[9]
  Potency: inactive
[10]
  Potency: inactive
[19]
  Potency: inactive
[11]
  Potency: inactive
[12]
  Potency: inactive
[13]
  Potency: inactive

## NCCCC(N)(C(=O)O)C(F)F (stereo not given)
[1]
  Potency: inactive
[2]
  Potency: inactive
[3]
  Potency: inactive
[4]
  Potency: inactive
[14]
  Potency: inactive
[6]
  Potency: inactive
[7]
  Potency: inactive
[17]
  Potency: inactive
[15]
  Potency: 0.163 µM (active)
[16]
  Potency: inactive
[9]
  Potency: inactive
[10]
  Potency: inactive
[19]
  Potency: inactive
[11]
  Potency: inactive
[12]
  Potency: inactive
[13]
  Potency: inactive

## CCCCCCC(O)CCCCCCCCCCC(=O)O (stereo not given)
[1]
  Potency: inactive
[2]
  Potency: inactive
[3]
  Potency: inactive
[4]
  Potency: inactive
[14]
  Potency: inactive
[6]
  Potency: inactive
[7]
  Potency: inactive
[17]
  Potency: inactive
[18]
  Potency: 3.9 µM (active) and inactive
[16]
  Potency: inactive
[9]
  Potency: inactive
[10]
  Potency: inactive
[19]
  Potency: inactive
[11]
  Potency: inactive
[12]
  Potency: inactive
[13]
  Potency: inactive
